Rows were chosen to be rich in hits. Some 9.2% of all compounds tested hit in one or more screens of this group.
ELG1 DNA repair: qHTS screen for small molecules that inhibit ELG1-dependent DNA repair in human embryonic kidney (HEK293T) cells expressing luciferase-tagged ELG1; HEK293T ELG1-luciferase reporter, luminescence, 16 h; DNA damage induced by 5-fluorouridine; Potency, µM (doses to about 46.1 µM), without a hit: top-dose activity change, negative = inhibition, usual class: inhibitors; 330,000 compounds, 2.3% hits; AID 504467, 2011; further: on the % scale 0 is the no-effect control and ±100 the full control effect; nearly all actives have a fitted effect of over 55% in size
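Luminescence from the luciferase reporter, measured 30 min after ONE-Glo reagent at room temperature, was the read-out. Beforehand, 2,000 cells per well were exposed for 16 hr at 37 °C to 5-fluorouridine together with compound or vehicle.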
Rab9 promoter act: qHTS Assay for Rab9 Promoter Activators; Huh7 Rab9 promoter-luciferase reporter, luminescence, 24 h; 320,000 compounds, 2.8% hits; AID 485297, 2010; Potency, µM (doses to about 9.22 µM), inactives show at the highest dose activation, negative = inhibition, most hits filed as activators; further: % of control where 0% means no effect; nearly all actives have a fitted effect of over 60% in size
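Steps: seed 1500 Huh7 Rab9-luc cells per well, rest 2 h at 37 °C; add compound in DMSO; incubate 24 h; add luciferase reagent, 10 min ambient; read luminescence.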
FLuc counter: qHTS profiling assay for firefly luciferase inhibitor/activator using purifed enzyme and Km concentrations of substrates (counterscreen for miR-21 project); purified FLuc, Km substrates, luminescence inhibition; Luciferin 4-monooxygenase (Photinus pyralis), P08659; 360,000 compounds, 6.9% hits; Potency, µM (titrated, usually from 57.5 µM), inactives show at the top dose activity change, negative = inhibition, actives largely listed as inhibitors; AID 588342, 2011;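 further: plate controls were vehicle for no effect and reference inhibitor for full effect; nearly all actives have a fitted effect of over 55% in size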
Target sequence (P08659 whole entry, looked up): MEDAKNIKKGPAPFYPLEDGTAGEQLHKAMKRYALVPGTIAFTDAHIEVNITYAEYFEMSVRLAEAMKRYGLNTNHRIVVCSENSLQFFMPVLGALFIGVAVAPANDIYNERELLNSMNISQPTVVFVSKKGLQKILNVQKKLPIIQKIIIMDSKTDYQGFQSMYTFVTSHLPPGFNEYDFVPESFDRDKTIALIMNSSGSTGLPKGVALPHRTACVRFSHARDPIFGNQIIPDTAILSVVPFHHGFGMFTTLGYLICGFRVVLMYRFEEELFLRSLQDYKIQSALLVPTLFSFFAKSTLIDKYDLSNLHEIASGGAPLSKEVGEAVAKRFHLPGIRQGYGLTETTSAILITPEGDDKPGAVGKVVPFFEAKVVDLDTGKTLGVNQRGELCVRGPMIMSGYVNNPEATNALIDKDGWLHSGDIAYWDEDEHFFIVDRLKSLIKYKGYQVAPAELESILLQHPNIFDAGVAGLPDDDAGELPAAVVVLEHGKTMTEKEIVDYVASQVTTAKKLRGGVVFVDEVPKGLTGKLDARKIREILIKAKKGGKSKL
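Biochemical qHTS of compounds, final roughly 60 µM downward over six points, against 10 nM purified firefly luciferase using Km concentrations of substrates (10 uM D-luciferin, 10 uM ATP) in Tris acetate pH 7.5 buffer; luminescence output.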
SMN2 splice up: qHTS Assay for Enhancers of SMN2 Splice Variant Expression; HEK293 SMN2-luciferase splicing reporter, luminescence, 30-36 h; Potency, µM (series often up to 46.1 µM), inactives show top-dose activity change, positive = activation, most hits filed as activators; 210,000 compounds, 2.8% hits; further: % of control where 0% means no effect; nearly all actives have a fitted effect of over 55% in size
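HEK293 cells carry an SMN2 […]–luciferase reporter in which exon 7 inclusion puts luciferase in frame. Cells were plated 10-12 h before compound addition, then incubated 30-36 h at 37C. ONE-Glo luminescence was read; sodium butyrate at 4.5 mM final served as control.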
NPC1 prom act: qHTS Assay for NPC1 Promoter Activators | Huh7 NPC1 promoter luciferase reporter, 24 h | Potency, µM (series often up to 9.22 µM), for inactives: at the highest dose activation, hits mostly activators | 320,000 compounds, 2.4% hits | AID 485313, 2010; further: % of control where 0% means no effect; nearly all actives have a fitted effect of over 60% in size
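Huh7 reporter cells (NPC1 promoter driving luciferase) are dosed with compound for 24 h at 37 °C, 5% CO2; luciferase detection reagent is then added and luminescence measured after 10 min at ambient temperature.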
ELG1 genotox: qHTS screen for small molecules that induce genotoxicity in human embryonic kidney (HEK293T) cells expressing luciferase-tagged ELG1. 330,000 compounds, 1.3% hits. AID 504466, 2011. Potency, µM (highest dose often 46 µM), for the others: at the top dose activity change, positive = activation, most hits filed as activators. HEK293T ELG1-luciferase reporter, luminescence, 16 h; further: % of control where 0% means no effect; nearly all actives have a fitted effect of over 60% in size
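HEK293T cells expressing luciferase-tagged ELG1 were treated with compound or DMSO for 16 hr at 37°C. Luciferase activity was then read after 30 min with ONE-Glo at room temperature; rising signal flags genetic stress.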
Numbers without * were called inactive; ? = inconclusive; nt = no result given; [ ] = remark or other dose. The call rests on the fitted dose curve; in most records, active means well fitted curve in the direction sought with a large enough effect; inconclusive means small, poorly fitted or top-dose-only effect, or another doubt; inactive means no such curve, though single readings can be large; an effect the other way counts as inactive or inconclusive. Potency means the concentration at half of the fitted maximal effect.

SMILES	ELG1 DNA repair	Rab9 promoter act	FLuc counter	SMN2 splice up	NPC1 prom act	ELG1 genotox
Cc1cc(C(=O)NC2CCCCC2)c(C)o1	?	0%	-12%	nt	7%	3%
Cc1ccc(C(=O)Nc2nc(=O)n(C(=O)c3ccccc3C)s2)cc1	9%	?	15µM*	20%	15%	17%
COc1ccc(C(=O)N/C(=C\c2ccc3c(c2)OCO3)C(=O)NCCc2nc3ccccc3[nH]2)cc1	-7%	-3%	-2%	0%	1%	-1%
Cc1cnc(C(=O)Nc2nnc(C)s2)cn1	?	12%	-14%	1%	23%	13%
COc1ccc2nc(NC(=O)C3CCCO3)sc2c1 (centres undefined)	?	?	9.5µM*	nt	1.1µM*	?
CC(/C=N/NC(=O)c1ccc2nc(C)[nH]c2c1)=C\c1ccccc1	-6%	-1%	8.5µM*	17%	2%	-6%
Cc1ccc(NC(=O)c2nsc(Cl)c2Cl)cc1	?	2.8µM*	1.7µM*	nt	3.5µM*	?
CN(C)c1ccc(N/C=C/C(=O)c2ccc(F)cc2)cc1	?	2.5µM*	0.48µM*	10µM*	3.2µM*	2.1µM*
Fc1cccc(/C=N/Nc2nccnc2Cl)c1	?	?	21µM*	nt	?	?
COCc1nnc(NC(=O)c2cc3ccccc3o2)s1	?	?	19µM*	nt	?	?
O=C(NCc1ccc(F)cc1)c1c2c(nc3ccccc13)CCC2	?	?	13µM*	5%	?	14%
Cn1c(SCC(=O)Nc2cccc(C(=O)O)c2)nnc1-c1cc2cc(Br)ccc2o1	24%	-1%	2.7µM*	nt	7%	0%
COc1cc2cnc(-c3ccccc3)c(-c3cccc(C(F)(F)F)c3)c2cc1OC	13µM*	-2%	1%	nt	0%	-11%
COc1ccc2sc(N(CCCN(C)C)C(=O)c3nc4ccccc4s3)nc2c1	?	12%	-11%	10%	0%	4%
O=C(Nc1ccc2[nH]c(=S)sc2c1)c1ccccc1	?	?	?	11µM*	2.8µM*	?
Cc1ccc2nc(SC(C)C(=O)N3CCCC3)[nH]c2c1 (centres undefined)	?	?	?	11µM*	15%	?
CC(C)NC(=O)CSc1ncccc1-c1nc2ccccc2[nH]1	?	7%	?	nt	-1%	9%
O=C(COC(=O)c1ccc([N+](=O)[O-])cc1)NC12CC3CC(CC(C3)C1)C2	0%	nt	nt	nt	nt	0%
CCCc1nnc(SCC(=O)NC2CCCCC2)n1CCOC	14%	25%	3%	nt	-1%	5%
CC(C)(C)c1ccc(NC(=O)COC(=O)C2CCCC2)cc1	?	2%	11µM*	nt	-1%	-1%
COc1ccc(NC(=O)Nc2nnc(SCC(=O)Nc3cccc(C)c3C)s2)cc1	nt	nt	0.6µM*	nt	nt	nt
Cc1ccc(C)c(Nc2nn3c(=O)c4cc5c(cc4nc3s2)OCO5)c1	nt	nt	?	16%	nt	nt
O=C(N/N=C/c1cccc(F)c1)c1c(O)c2c([nH]c1=O)CCCC2	?	2µM*	?	13µM*	1.6µM*	?
O=C(C1CCN(c2nnc(N3CCCC3=O)s2)CC1)N1CCN(Cc2ccc3c(c2)OCO3)CC1	13µM*	-1%	-1%	-28%	-7%	1%
Cc1c2ccccc2nc2c(F)c(NCCO)c(F)c(F)c12	?	22%	21µM*	25%	3%	?
SMILES	ELG1 DNA repair	Rab9 promoter act	FLuc counter	SMN2 splice up	NPC1 prom act	ELG1 genotox
O=C(NCCc1ccccc1)C(=Cc1ccc(C(=O)O)cc1)C(=O)NCCc1ccccc1	8%	0%	-7%	21%	-8%	3%
CCOC(=O)c1c(C)nc2sc(C(=O)Nc3ccccc3)c(N)c2c1-c1ccc(OC)cc1	0%	3%	2%	0%	23%	0%
CC(O/N=C\c1ccccc1O)C(=O)Nc1ccccc1C(=O)N1CCOCC1 (centres undefined)	-5%	7%	3%	27%	-8%	0%
Cc1ccnc(NC(=O)c2ccc(S(=O)(=O)N3CCCCCC3)cc2)c1	?	27%	8.5µM*	nt	16%	11%
Nc1ccc2nc(-c3cccs3)[nH]c2c1	?	2.5µM*	11µM*	22µM*	?	?
Cc1cc(C)n2nc3nc(N4CCCC4)nc(-c4ccccc4)c3c2n1	10µM*	-4%	0%	37%	-2%	0%
CC(NC(=O)CCc1nnc(Cc2cccc(C(F)(F)F)c2)o1)C1CC1 (centres undefined)	?	?	27µM*	nt	14%	?
O=C(Nc1ccccn1)C1CCN(S(=O)(=O)c2ccc(Cl)cc2)CC1	23%	2%	-18%	nt	7%	-2%
COC(=O)c1c(NC(=O)Cc2coc3cc(C)ccc23)sc2c1CCC2	nt	nt	-10%	-2%	nt	nt
CCC(=O)c1ccc(OCC(=O)Nc2nn3cnnc3s2)cc1	10%	1%	27µM*	-3%	3%	7%
Cc1ccccc1CNC(=O)Cn1nc(C)c2nn(-c3ccc(Cl)cc3)c(C)c2c1=O	nt	nt	-6%	nt	nt	nt
CCOC(=O)N1CCC(=NNC(=O)c2cc3ccccc3cc2O)CC1	5%	-2%	?	6%	-1%	-2%
O=C(NCCCN1CCOCC1)c1cc(-c2ccc(F)cc2)nc2ccccc12	29%	-1%	?	nt	0%	3%
COc1ccc(-c2cc(C(=O)Nc3c(C)n(C)n(-c4ccccc4)c3=O)c3ccccc3n2)c(OC)c1	10µM*	0%	-3%	nt	14%	-11%
Cc1ccc(C)c(N2CCN(C(=O)Nc3cn(CC(C)C)c(=O)c4ccccc34)CC2)c1	nt	nt	6%	nt	nt	nt
O=C(NCCN1C(=O)S/C(=C\c2ccc(OC(F)F)cc2)C1=O)C1=COCCO1	-11%	-15%	?	nt	-22%	1%
O=C1/C(=N\S(=O)(=O)c2cccs2)C([n+]2ccccc2)=C([O-])c2ccccc21	2.6µM*	-37%	1%	nt	-25%	-17%
O=C(CCCCn1c(=O)c2ccccc2n(Cc2ccccc2Cl)c1=O)NCCc1ccccc1	nt	nt	4%	17%	nt	nt
O=C(CNC(=O)c1ccc2c(c1)OCCO2)N/N=C/c1ccc(O)cc1O	-10%	2%	-14%	7%	-2%	1%
O=C(CSc1nnc(-c2ccccc2Cl)o1)N1CCCC1	?	?	15µM*	nt	?	?
COc1cccc(OC)c1C(=O)NC(=S)Nc1cc(-c2nc3ccccc3[nH]2)ccc1Cl	8.2µM*	12%	?	2%	-2%	-1%

Screening results from PubChem BioAssay.
